# Results: ChEMBL document CHEMBL3988442, “University of Dundee, Small-Polar-MMV Screening Library” (2021)
# Screen size: about 48,000 compounds; about 13,000 (27%) showed an effect of 50% or more. The list shows a part of the results.
# System: Wolbachia pipientis
# Experiment: Anti-Wolbachia Cell-Based Screen
# Format: functional
# Design: scale not given: in the data most compounds retested in dose-response had high values
# Details: 5 µM
row,Compound,Percent Effect
1,CC1=C(c2ccc(C)cc2)S(=O)(=O)N=C1N1CCc2ccccc21,130.8%
2,Cn1cnnc1C1CCN(c2cncc(-n3cccn3)n2)CC1,0.9995%
3,CCN(C(=O)c1ccc2nnc(C3CCN(S(C)(=O)=O)C3)n2c1)C(C)C (stereo not drawn),-8.044%
4,Cc1sc(Br)cc1S(=O)(=O)NCc1ccccn1,-26.2%
5,Cc1ccc(CN(C)C(=O)NCC(=O)NC(C)(C)C)s1,-5.904%
6,CC(C)NC(=O)N1CCC2(CC1)COc1ccccc1S(=O)(=O)N(C)C2,105.4%
7,O=C1NCCCCC1NS(=O)(=O)N1CCCCC1 (stereo not drawn),30.79%
8,CCCNC(=O)Nc1ccc2c(c1)N(S(=O)(=O)CC)CC2,85.58%
9,O=C(NC1CCS(=O)(=O)C1)c1ccc(SCc2cscn2)cc1 (stereo not drawn),-5.861%
10,COC(=O)CCC(=O)N1CCC2(CN(Cc3ccccc3F)C2)C1,106.8%
11,Cc1ccc(C(=O)N2CCC3(CCC(=O)N(CC(N)=O)C3)CC2)c(O)c1,-8.417%
12,Cc1ccc(N2CC3(CCN(S(=O)(=O)C4CC4)C3)C2)nn1,-11.71%
13,COCc1ccc(CNc2cnn(C(C)(C)C)c(=O)c2Cl)cc1,2.959%
14,COc1cccc2c1N(CC(=O)Nc1ccc(Cl)cn1)CCC2,8.099%
15,CN(C)c1ccc(C(=O)N2CCN(C(=O)N3CCCCC3)CC2)nn1,6.871%
16,CS(=O)(=O)CCCN1CCSCC1c1ccc(Cl)cc1 (stereo not drawn),-3.255%
17,CCOc1cccc2c1OCC(C(=O)NS(=O)(=O)c1ccc(Cl)cc1)=C2,-2.637%
18,Cc1nc(CN2C(=O)COC3(CCN(C(N)=O)CC3)C2C)cs1 (stereo not drawn),117.7%
19,CCOc1ccc(SCCS(=O)(=O)CC)cc1,102.3%
20,Cc1ccnc(OCC(=O)N2CCN(c3ncccn3)CC2)n1,1.434%
21,Cc1cc(CN(C)C(=O)NC(C)Cc2ccco2)no1 (stereo not drawn),4.671%

row,Compound,Percent Effect
1,Cc1ccc(N2CCCc3sc(C(=O)NCCO)nc32)nn1,-4.347%
2,C=C(C)COc1cccc(CN(C)C(C)c2ccncn2)c1 (stereo not drawn),2.778%
3,O=C(CCn1cncn1)Nc1ccc(F)cc1OCC1CC1,-2.529%
4,CCOCCCn1c(NC(=O)c2cc(C)on2)nc2ccccc21,95.91%
5,Cc1ccc(C(=O)N2CC[C@H]3[C@@H]2CCC(=O)N3c2ccccc2)cn1.O=C(O)C(F)(F)F,-18.98%
6,CCN1Cc2c(C(=O)NC)ncn2-c2ccccc2S1(=O)=O,-8.627%
7,COC1CN(C(=O)CC(C)(C)C)CCC(=O)N(C)c2ccccc21 (stereo not drawn),105.9%
8,Cc1nc(C)n(CC2CCCCN2CCCO)n1 (stereo not drawn),0.7848%
9,O=C(CNc1cc2c(cc1Br)OCCO2)NC1CCS(=O)(=O)C1 (stereo not drawn),-16.13%
10,Cn1cc(CNC(=O)c2cc3c(s2)CCCCC3)cn1,-22.89%
11,Cc1noc2nc(C3CCN(Cc4cccnc4)CC3)cc(C(F)F)c12.Cl,-9.901%
12,Cc1cccnc1N1CCC(c2nccn2Cc2cscn2)CC1,-9.317%
13,CCn1nc2c(cc1=O)CN(CC(=O)N(C)c1nccs1)CC2,-28.1%
14,CCn1c(C2CCCN(Cc3cc(F)ccc3OC)C2)nn(C)c1=O (stereo not drawn),-8.154%
15,CS(=O)(=O)N1CCC(n2nnn(-c3ccccc3)c2=O)CC1,113.8%
16,CC(=O)N1CC2(CCCN2Cc2ccc(Cl)cc2)Cc2ccccc21 (stereo not drawn),134.6%
17,CCn1ncnc1CN1CCc2[nH]cnc2C1c1ccccn1 (stereo not drawn),-9.23%
18,CCNC(=O)CN(CC)S(=O)(=O)c1c(Br)cc2[nH]c(=O)oc2c1Cl,-2.285%
19,COc1cccc(-c2noc(-c3ccc(N4CC(N)C4)nc3)n2)c1OC,0.2823%
20,N#Cc1ccsc1C(=O)N1CCCN(Cc2cscn2)CC1,105.7%
21,CC(C)CC(c1nc(-c2cnn(C)c2)no1)N1CCCCC1=O (stereo not drawn),17.74%

row,Compound,Percent Effect
1,CC(C)n1cnnc1CN(C)Cc1cnc(-c2ccco2)nc1,-3.944%
2,Cc1ccc(CN2CCOCC3(CCN(Cc4cccs4)C3)C2)o1.O=C(O)C(F)(F)F.O=C(O)C(F)(F)F (stereo not drawn),110.5%
3,CC(C)C1CN(S(=O)(=O)C2CC2)CCCN1Cc1ccc(F)cc1 (stereo not drawn),-0.9864%
4,O=C(CCOc1cccc(F)c1)N1CCCC(n2cccn2)C1 (stereo not drawn),114%
5,Cn1nc(Cn2cccc2)c2c1CN(Cc1ccsc1)C2.O=C(O)C(F)(F)F,0.5842%
6,CS(=O)(=O)N1CCC(Oc2ccc(C(=O)NC3CCCC3)cc2Cl)CC1,-48.27%
7,Cc1ccc(N2C[C@H]3CCC[C@@]3(COc3cccnc3)C2)nn1.O=C(O)C(F)(F)F.O=C(O)C(F)(F)F,-0.008691%
8,Cc1nc(C#N)c(N2CCC(c3nc(-c4ccc(F)cc4)no3)CC2)o1,10.17%
9,Fc1cccc(-c2nnn3c2COCC(CNCc2nccs2)C3)c1.O=C(O)C(F)(F)F (stereo not drawn),-16.94%
10,CC(C)c1ccc(/C=C/CC(=O)NC2CCS(=O)(=O)CC2)cc1,-29.94%
11,Cl.Cl.O=C(NCc1cncc2c1CCN(Cc1ccoc1)C2)C1CC1,-1.129%
12,CNS(=O)(=O)c1cccc(C(=O)N(C)Cc2ccsc2)c1,124.1%
13,Cc1cc(C2CCCN2Cc2nnc(-c3ccco3)o2)on1 (stereo not drawn),10.62%
14,Cc1noc(C)c1CC(=O)NCC(CC(C)C)N1CCOCC1 (stereo not drawn),-1.173%
15,COCCNC(=O)Cn1c(C)cc2nc(SC)n(CC(C)C)c(=O)c21,0.09267%
16,Cc1noc(-c2cccnc2N2CCN(c3cnn(C)c3)CC2)n1,-14.91%
17,c1ccc(CN2CCc3ncnc(-c4cncnc4)c3CC2)nc1,-4.171%
18,COCC1CN(S(=O)(=O)Cc2ccccc2)Cc2c1cnn2C.O=C(O)C(F)(F)F (stereo not drawn),-18.15%
19,CNC(=O)N1CCC2(COCc3c(C)nc(NCc4ccco4)nc32)C1 (stereo not drawn),-16.5%
20,CN(C)CC1(O)CCN(C(=O)Cc2ccc(Cl)c(Cl)c2)C1 (stereo not drawn),-5.552%
21,CC(C)[C@H]1COC(=O)N1CC(=O)N1CCCN(C(=O)c2ccoc2)CC1,-24.24%
